Experimental data taken from PubChem BioAssay (NCI).
This is part of a sample that, as a whole, favours compounds with a hit. Of some 83,000 tested, about 20% had one in any assay.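 48-hour exposure, single concentration, 96-well plates; percent growth endpoint where 0 means no net growth. Active: below 10.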 Unmarked numbers belong to inactive results. Activity calls are given as the source filed them.

Legend:
Assay in all cases: NCI-60 one-dose screen, 48 h (100 = growth as untreated, 0 = no growth, -100 = all killed)
Conditions in all cases: 10 µM unless noted
NCI-H23 lung = system: NCI-H23 lung
NCI-H226 lung = system: NCI-H226 lung
NCI-H322M lung = system: NCI-H322M lung
HOP-62 NSCLC = system: HOP-62 NSCLC
NCI-H460 lung = system: NCI-H460 lung
HOP-92 NSCLC = system: HOP-92 NSCLC
NCI-H522 lung = system: NCI-H522 lung
A549/ATCC NSCLC = system: A549/ATCC NSCLC
786-0 renal = system: 786-0 renal
COLO 205 colon = system: COLO 205 colon
DU-145 prostate = system: DU-145 prostate
K-562 leukemia = system: K-562 leukemia
MALME-3M melanoma = system: MALME-3M melanoma
MDA-MB-231 breast = system: MDA-MB-231 breast
RXF 393 renal = system: RXF 393 renal
SF-268 CNS = system: SF-268 CNS
SF-295 CNS = system: SF-295 CNS
SF-539 CNS = system: SF-539 CNS
UACC-257 melanoma = system: UACC-257 melanoma
M14 melanoma = system: M14 melanoma

SMILES | growth (NCI-H23 lung) [%] | growth (NCI-H226 lung) [%] | growth (NCI-H322M lung) [%] | growth (HOP-62 NSCLC) [%] | growth (NCI-H460 lung) [%] | growth (HOP-92 NSCLC) | growth (NCI-H522 lung) [%] | growth (A549/ATCC NSCLC) [%] | growth (786-0 renal) [%] | growth (COLO 205 colon) [%] | growth (DU-145 prostate) [%] | growth (K-562 leukemia) [%] | growth (MALME-3M melanoma) [%] | growth (MDA-MB-231 breast) [%] | growth (RXF 393 renal) | growth (SF-268 CNS) [%] | growth (SF-295 CNS) [%] | growth (SF-539 CNS) | growth (UACC-257 melanoma) [%] | growth (M14 melanoma) [%]
Cc1ccc(C)c2c1sc1nc(N3CCOCC3)c(C#N)c(=O)n12 | 76.1 | 89.6 | 107 | 94.2 | 94.9 | 71.7% | 94.8 | 98.4 | 104 | 104 | 103 | 151 | 97.1 | 92 | 114% | 88 | 61.7 | 96.4% | 112 | 92.9
Cc1ccc2c(c1)=C/C(=C\c1cc(-c3ccccc3)[nH]c1O)C(=O)N=2 | 56.7 | 69.5 | 82.2 | 52 | 25.6 | 58% | 27 | 46.2 | 41.6 | 33.1 | 61.6 | 13.7 | 54.5 | 50.6 | 34.5% | 47.4 | 32.8 | 8.94% (active) | 64.7 | 17.8
O=C(/C=C/c1ccccc1Cl)c1cccc(OCCCCOc2cccc(C(=O)/C=C/c3ccccc3Cl)c2)c1 | 96.5 | 90.3 | 99.9 | 103 | 99.6 | 94.4% | 97.1 | 95.3 | 103 | 107 | 102 | 99.2 | 91.9 | 102 | 99.6% | 106 | 104 | 101% | 98.2 | 86.5
CCCCCCCCn1ccc2cc(NC(=O)CN3CCN(c4cc(C)nc(Cl)n4)CC3)ccc21 | 81.7 | 82.2 | 89.5 | 119 | 91.8 | 81.1% | 76.2 | 87.4 | 94.6 | 106 | 93.8 | 63.1 | 95.3 | 94.8 | 69.2% | 90.3 | 83.7 | 92.8% | 92.8 | 89.4
CN(C)c1ccc(/C=N\NC(=O)c2ccc3nc(-c4ccc(Cl)cc4)[nH]c3c2)cc1 | 61.4 | 93.1 | 77.6 | 60.5 | 36.2 | 84.6% | 96.1 | 17.8 | 12.2 | 41.3 | 85.4 | 38.8 | 11.8 | 63.9 | 77.4% | 78.2 | 31.3 | 88% | 100 | 60.3
Cc1cc(O)cc(-c2nn(C)cc2-c2cc(N3CCOCC3)nc(-c3cccnc3)n2)c1 | 56.1 | 36.7 | 59.7 | 49.3 | 12.4 | 6.01% (active) | 13.1 | 39.3 | 18.2 | 16.3 | 53.7 | 21.6 | 55.7 | 53.2 | 9.64% (active) | 44.8 | 14.9 | -12.8% (active) | 61.3 | 28.4
S=c1ccnc[nH]1 | 103 | 107 | 114 | 109 | 105 | 76.2% | 65.8 | 98.2 | 89.7 | 102 | 116 | 113 | 123 | 115 | 128% | 113 | 115 | 100% | 105 | 96.6
O=C1CCCCN1c1ccc(C2=NCCCN2)cc1 | 99.2 | 101 | 92.3 | 101 | 94.9 | 117% | 79.1 | 97 | 95 | 104 | 103 | 80.6 | 77.4 | 88.6 | 90.4% | 92 | 85.1 | 64.7% | 111 | 104
